Source: PubChem BioAssay
Calls of active or inactive are those of the source.

Experiments:
[1] = anti-His antibody binders, primary screen, artefact control for SMM control protein annotation, biochemical, small-molecule microarray, 635 nm fluorescence (AID 1128); conditions: anti-His Alexa647 antibody binding, higher = more signal;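 further: score merges feature fluorescence with signal-to-noise for each printed compound spot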
[2] = system: Human papillomavirus type 1a E7 protein (residues 1-88); assay: HPV1a E7 small-molecule binders, primary screen, biochemical, small-molecule microarray, residues 1-88, 635 nm (AID 1129); conditions: small-molecule microarray binding, fluorescence 635 nm; higher = more signal
[3] = biological target: Focal adhesion kinase 1 (Homo sapiens) (UniProt Q05397); assay: small-molecule microarray binders of FAK, primary screen, biochemical, 635/667 nm fluorescence, BSA, DTT (AID 1130); conditions: PTK2 binding, 635 nm fluorescence, higher = more signal;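 further: composite of spot emission at 667 nm and signal to noise over triplicate slides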
[4] = system: Fibrinogen (Alexa647-labelled); assay: fibrinogen binders on compound microarrays, profiling panel, artefact control for SMM control-protein annotation, biochemical, small-molecule microarray, 635/667 nm fluorescence (AID 1131); conditions: fibrinogen-A647 binding fluorescence, higher = more signal;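 further: z-score merges 667 nm fluorescence with per-spot signal-to-noise over triplicate slides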
[5] = biological target: Follistatin (Homo sapiens) (UniProt P19883); assay: follistatin binders on small-molecule microarrays, primary screen, biochemical, small-molecule microarray, 635/667 nm fluorescence (AID 1132); conditions: FST binding, 635 nm fluorescence, higher = more signal
[6] = biological target: Fibroblast growth factor 2 (Homo sapiens) (UniProt P09038); assay: FGF2 binders on small-molecule microarrays, primary screen, biochemical, small-molecule microarray, 635/667 nm fluorescence (AID 1133); conditions: small-molecule microarray binding, FGF2, fluorescence 635/667; higher = more signal
[7] = mitochondrial membrane potential change in A549 cells, profiling panel, cell-based, JC-1 fluorescence, basal, 24 h, 100 nL (AID 1138); conditions: higher = more signal;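 further: A549 lung adenocarcinoma cells under basal conditions with no added stimulus; test concentration not given here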
Lefty1 = Lefty1 binders on small-molecule microarrays, primary screen, biochemical, small-molecule microarray, 635/667 nm fluorescence (AID 1139); conditions: small-molecule microarray binding, fluorescence 635/667; higher = more signal
[8] = system: wheat germ agglutinin (Triticum aestivum), Alexa647-labelled; assay: wheat germ agglutinin binders on compound microarrays, profiling panel, artefact control for SMM control-protein annotation, biochemical, small-molecule microarray, 635/667 nm fluorescence (AID 1140); conditions: WGA-A647 binding, 635 nm fluorescence, higher = more signal;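 further: score merges 667 nm feature emission with signal to noise over triplicate slides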
[9] = biological target: Luciferin 4-monooxygenase (Photinus pyralis) (UniProt P08659); assay: firefly luciferase enzyme inhibitors, primary screen, biochemical, luminescence, purified enzyme, 2006 set (AID 1141); conditions: SteadyGlo luminescence, 30 min, higher = more signal, called active from +8 up or from −8 down;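 further: cell-free assay with purified firefly luciferase at 100 ng per well in PBS; test concentration not given here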
Luciferin 4-monooxygenase (Photinus pyralis), sequence (P08659 whole entry, looked up): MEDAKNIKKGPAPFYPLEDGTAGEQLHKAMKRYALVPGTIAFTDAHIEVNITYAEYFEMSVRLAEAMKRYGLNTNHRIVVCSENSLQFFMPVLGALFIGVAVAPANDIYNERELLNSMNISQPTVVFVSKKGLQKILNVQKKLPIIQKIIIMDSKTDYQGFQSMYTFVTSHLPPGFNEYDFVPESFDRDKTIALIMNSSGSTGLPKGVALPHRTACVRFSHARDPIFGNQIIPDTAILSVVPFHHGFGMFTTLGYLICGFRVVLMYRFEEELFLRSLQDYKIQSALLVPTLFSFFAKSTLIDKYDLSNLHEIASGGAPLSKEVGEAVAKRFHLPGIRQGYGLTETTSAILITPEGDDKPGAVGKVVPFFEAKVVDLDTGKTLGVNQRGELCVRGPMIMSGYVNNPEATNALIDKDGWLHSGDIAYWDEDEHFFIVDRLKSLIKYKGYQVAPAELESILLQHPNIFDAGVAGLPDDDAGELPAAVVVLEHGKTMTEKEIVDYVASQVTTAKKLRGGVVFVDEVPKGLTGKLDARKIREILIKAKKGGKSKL

Fibroblast growth factor 2 (Homo sapiens), sequence (P09038 whole entry, looked up): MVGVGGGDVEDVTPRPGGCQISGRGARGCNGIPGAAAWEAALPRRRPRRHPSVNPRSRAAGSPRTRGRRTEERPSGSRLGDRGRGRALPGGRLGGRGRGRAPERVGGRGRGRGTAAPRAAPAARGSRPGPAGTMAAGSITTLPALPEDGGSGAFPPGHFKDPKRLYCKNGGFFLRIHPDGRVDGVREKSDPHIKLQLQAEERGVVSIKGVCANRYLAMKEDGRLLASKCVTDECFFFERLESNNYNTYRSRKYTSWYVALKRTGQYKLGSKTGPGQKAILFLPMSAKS
Focal adhesion kinase 1 (Homo sapiens), sequence (Q05397 whole entry, looked up): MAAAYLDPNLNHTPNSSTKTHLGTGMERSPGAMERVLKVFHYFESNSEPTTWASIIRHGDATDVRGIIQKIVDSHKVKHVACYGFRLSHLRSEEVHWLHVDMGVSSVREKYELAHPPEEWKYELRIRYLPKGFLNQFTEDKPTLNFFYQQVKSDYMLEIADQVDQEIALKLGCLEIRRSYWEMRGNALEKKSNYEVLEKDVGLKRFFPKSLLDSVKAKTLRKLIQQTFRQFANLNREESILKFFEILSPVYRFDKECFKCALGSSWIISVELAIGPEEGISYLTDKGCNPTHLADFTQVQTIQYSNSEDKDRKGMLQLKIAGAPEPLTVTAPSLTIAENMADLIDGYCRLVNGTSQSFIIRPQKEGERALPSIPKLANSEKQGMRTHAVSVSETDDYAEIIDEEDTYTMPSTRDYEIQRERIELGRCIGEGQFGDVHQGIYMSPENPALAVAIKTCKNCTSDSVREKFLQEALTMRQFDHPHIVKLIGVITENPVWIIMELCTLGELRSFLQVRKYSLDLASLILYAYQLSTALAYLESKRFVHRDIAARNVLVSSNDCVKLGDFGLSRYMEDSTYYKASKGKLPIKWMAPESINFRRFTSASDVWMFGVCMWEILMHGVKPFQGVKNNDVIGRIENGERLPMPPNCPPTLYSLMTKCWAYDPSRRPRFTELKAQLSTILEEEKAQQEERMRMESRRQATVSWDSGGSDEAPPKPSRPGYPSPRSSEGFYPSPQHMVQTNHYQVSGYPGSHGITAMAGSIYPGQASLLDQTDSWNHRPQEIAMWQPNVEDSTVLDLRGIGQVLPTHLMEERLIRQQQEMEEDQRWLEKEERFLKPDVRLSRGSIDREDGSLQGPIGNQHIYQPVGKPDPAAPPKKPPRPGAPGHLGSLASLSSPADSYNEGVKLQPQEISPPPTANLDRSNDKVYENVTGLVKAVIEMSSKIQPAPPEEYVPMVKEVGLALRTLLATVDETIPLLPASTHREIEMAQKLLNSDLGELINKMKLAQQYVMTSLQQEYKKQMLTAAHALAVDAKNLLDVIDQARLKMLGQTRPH
Follistatin (Homo sapiens), sequence (P19883 whole entry, looked up): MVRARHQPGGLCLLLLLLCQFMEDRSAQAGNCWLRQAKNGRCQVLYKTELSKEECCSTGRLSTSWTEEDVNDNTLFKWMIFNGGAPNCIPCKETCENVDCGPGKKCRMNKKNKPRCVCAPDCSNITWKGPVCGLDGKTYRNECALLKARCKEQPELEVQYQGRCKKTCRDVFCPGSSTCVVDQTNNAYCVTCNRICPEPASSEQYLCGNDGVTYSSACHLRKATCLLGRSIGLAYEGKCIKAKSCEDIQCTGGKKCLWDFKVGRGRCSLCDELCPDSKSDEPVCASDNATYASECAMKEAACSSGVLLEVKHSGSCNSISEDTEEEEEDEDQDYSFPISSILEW

Compound | composite z-score [1] | composite z-score [2] | composite z-score [3] | composite z-score [4] | composite z-score [5] | composite z-score [6] | z-score [7] | composite z-score (Lefty1) | composite z-score [8] | z-score [9]
CCOC(=O)C1=CC[C@@H](c2ccccc2)N(S(=O)(=O)c2ccc(C)cc2)[C@H]1c1ccc(CC)cc1 | 1.09 | 1.18 | 0.761 | 0.966 | 0.352 | 0.286 | 2.58 | 0.245 | 0.758 | 1.46 (inactive)
O=C(O)[C@H]1C[C@H]2C(=O)N3CCC[C@H]3C(=O)N2[C@H]1c1ccc(O)cc1 | 0.0617 | -0.94 | -0.222 | -1.83 | -0.374 | -0.879 | 1.62 | -0.801 | -0.842 | -2.53 (inactive)
O=C(CS)NCCCCCNC(=O)[C@H]1C[C@H]2C(=O)NCC(=O)N2[C@H]1c1cccc(OCCO)c1 | -0.0298 | -0.864 | 0.319 | 0.0186 | 0.952 | 0.399 | -0.0613 | -0.0561 | -0.347 | 0.76 (inactive)
CC[C@@H]1C=C(C(=O)O)[C@H](c2cccc3ccccc23)N1S(=O)(=O)c1ccc(C)cc1 | 1.18 | 1.11 | 1.39 | 0.159 | 0.414 | 0.108 | -0.345 | -0.103 | 0.302 | 1.46 (inactive)
O=C(CS)NCCCCCNC(=O)[C@@H]1C[C@@H]2C(=O)NCC(=O)N2[C@@H]1c1cccc(OCCO)c1 | 3.09 | -0.0552 | 1.8 | 0.0984 | 1.25 | 0.817 | 1.12 | 0.106 | 0.502 | -2.27 (inactive)
CN(C)CCCCCCNC(=O)[C@@H]1C[C@@H]2C(=O)N3CCC[C@H]3C(=O)N2[C@@H]1c1ccc(O)cc1 | 3.06 | 1.11 | -0.135 | 0.539 | 1.47 | 1.74 | 0.334 | 1.72 | 0.758 | -0.934 (inactive)
C=CC[C@@]1(C(=O)N2CCCCC2)N=C(c2ccc(OCCCO)cc2)O[C@@H]1c1ccccc1CN=[N+]=[N-] | 2.75 | 1.27 | 0.398 | 1.02 | 1.37 | 0.288 | -0.0114 | 0.484 | 0.768 | -1.37 (inactive)
C=C(CCCC)/C(=C/C[C@H](OC(C)=O)c1ccccc1OCCO)c1cnc2ccccc2c1 | 0.528 | 0.545 | -0.0464 | -0.128 | 0.891 | 0.481 | 1.76 | 0.861 | 0.664 | -0.895 (inactive)
CN1C(=O)C2C=CC(C(O)c3ccc(F)cc3)N(N(c3ccccc3)c3ccccc3)C2C1=O (stereo not given) | 0.202 | 0.619 | 0.0202 | -1.13 | 0.605 | -0.615 | 0.351 | -0.128 | 0.296 | 0.0492 (inactive)
COc1ccc(CCNC(=O)[C@@]2(c3ccc([N+](=O)[O-])cc3)CC(=O)N(CC34CC5CC(CC(C5)C3)C4)[C@@H]2c2ccc(CO)cc2I)cc1 | 1.35 | 1.17 | 0.458 | 0.478 | 1.39 | 1.37 | -1.36 | 0.881 | 0.913 | 0.641 (inactive)
C=CCC(OC(C)=O)[C@@H]1[C@@H](N(Cc2ccc(-c3cccc(C(F)(F)F)c3)o2)C(=O)Cc2ccc(OC)cc2)c2cc(OCCCO)ccc2N1C(=O)c1ccc2ccccc2c1 (stereo not given in full) | -0.448 | -0.811 | -0.198 | -1 | 0.776 | -0.522 | -0.322 | 0.199 | -0.145 | 0.535 (inactive)
CC1CC/C=C\[C@H]2OC34C=CCN(c5ccc6ccccc6c5)C(=O)[C@H]3N(CCO)C(=O)[C@@H]4C2C(=O)O1 (stereo not given in full) | -0.9 | -0.898 | -0.645 | -0.0601 | -0.839 | -0.467 | -0.245 | -0.708 | 1.03 | 0.288 (inactive)
COCCCNC(=O)[C@]1(Cc2ccccc2)N=C(c2ccc(OCCCO)cc2)O[C@@H]1c1ccccc1CN=[N+]=[N-] | 2.51 | 1.14 | 0.802 | 0.957 | 1.31 | 1.46 | 1.16 | -0.0031 | 0.963 | -0.932 (inactive)
COc1cc(OC)c(C(O)C2C=CC3C(=O)NC(=O)C3N2Nc2ccccn2)cc1Br (stereo not given) | 2.02 | 0.683 | 0.124 | 0.368 | 0.573 | 0.562 | 0.0938 | 0.483 | 0.0687 | -1.36 (inactive)
C=C(C)[C@@H]1CC=C(C(O)C2C=CC3C(=O)NC(=O)C3N2Nc2ccc(Cl)cc2Cl)CC1 (stereo not given in full) | 1.83 | 1.2 | 1.33 | 1 | 1.14 | -0.853 | -1.25 | -0.336 | 1.34 | 0.022 (inactive)
COc1ccc(CCNC(=O)[C@@]2(C)c3ccccc3C(=O)N(c3ccc(C)cn3)[C@H]2c2ccc(CO)cc2)cc1 | -0.463 | -0.0172 | -0.284 | -1.95 | -0.298 | -1.09 | 0.14 | -0.601 | -0.902 | 1.14 (inactive)
CN1C(=O)C2C=CC(C(O)c3c(F)cccc3Cl)N(NC(=O)OC(C)(C)C)C2C1=O (stereo not given) | 1.11 | 1.09 | 0.427 | 1.01 | 0.453 | -0.174 | 0.584 | -0.242 | 0.634 | 0.682 (inactive)
C=CCNC(=O)[C@@H]1[C@H]2C(=O)O[C@H](c3ccccc3)[C@H](c3ccccc3)N2[C@H](c2ccc(OCCO)cc2)[C@@]12C(=O)N(C(=O)OCCOC)c1ccc(C#CCNC(N)=O)cc12 | 1.26 | 1.17 | 0.613 | 0.82 | 1.38 | 1.34 | -0.746 | 0.947 | 0.94 | -0.94 (inactive)
CC(=O)NCCCC[C@@H]1NC(=O)[C@H]2C[C@@H](C(=O)NCCCCCNC(=O)CS)[C@@H](c3ccc(O)cc3)N2C1=O | 2.12 | -0.15 | 0.167 | -0.355 | 0.769 | 0.424 | 0.139 | -0.272 | -0.0796 | -2.56 (inactive)
C=CC[C@]12N=C(c3ccc(OCCCO)cc3)O[C@H]1c1ccccc1N(CCS(=O)(=O)c1ccccc1)C2=O | 1.66 | 1.23 | 0.472 | 0.971 | 1.15 | 1.38 | 0.337 | 1.05 | 0.97 | -12.4 (active)
O=C(NC1CC1)[C@@H]1c2ccccc2C(=O)N(C2Cc3ccccc3C2)[C@H]1c1ccc(CO)cc1 | 2.65 | 1.18 | 0.167 | -0.677 | 1.29 | 0.988 | 1.64 | 0.294 | 0.0895 | 0.659 (inactive)
O=C1C[C@@](C(=O)NCc2ccccc2)(c2ccc([N+](=O)[O-])cc2)[C@@H](c2ccc(CO)cc2)N1CC12CC3CC(CC(C3)C1)C2 | 0.729 | 1.19 | 1.42 | -0.151 | 1.33 | 1.46 | 1.44 | 0.943 | 0.162 | -0.756 (inactive)
O=C1C2C=CC(C(O)COCc3ccccc3)N(Nc3ccc([N+](=O)[O-])cc3)C2C(=O)N1c1ccccc1 (stereo not given) | 1.55 | 1.25 | 1.19 | 0.983 | 1.13 | 0.119 | -0.738 | 0.638 | 0.955 | 1.54 (inactive)
COc1ccc(C(O)C2C=CC3C(=O)N(C)C(=O)C3N2NC(=O)OC(C)(C)C)c2ccccc12 (stereo not given) | 1.62 | 1.28 | 0.685 | 0.988 | 0.832 | -0.161 | -0.771 | -0.33 | 1.31 | -0.9 (inactive)
CCOC(=O)C1=CCC(c2ccc(F)cc2)N(S(=O)(=O)c2ccc(C)cc2)C1 (stereo not given) | -0.596 | 0.818 | 1.52 | 0.265 | 0.345 | -0.287 | -0.231 | 0.471 | 0.764 | 1.4 (inactive)
